Screening results from PubChem.
Sampled rows, rich in hits. Any-hit rate of the full collection: about 3%.
Tau fluor counter: counter-screen for tau fibril formation inhibitors; Potency, µM (top dose mostly 57.7 µM); AID 1463; actives 0.93% (n = 280,000); tau K18 P301L Alexa594 fluorescence, heparin fibrillization; further: nearly all actives have a fitted effect of over 55% in size
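Human tau K18 P301L (15 uM unlabeled, 0.24 uM Alexa 594-labeled) in 100 mM sodium acetate pH 7 with 20 uM heparin, 6 hr at 37 C. ThT 30 uM added, 1 hr ambient; Alexa 594 FP and total fluorescence read at 555/632 nm.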
Coupling enz: counter-screen for Giardia aldolase inhibitors: coupling enzyme system; actives 0.67% (n = 290,000); activity change, negative = inhibition, % at 58.2 µM, hits read low; AID 2472; coupling enzyme system counterscreen, AmpLite Red fluorescence; in the data active means activity change below about -30%
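First, compound is pin-transferred into glyceraldehyde-3-phosphate coupling-enzyme reagent at 57.5 uM final and held 10 min at RT. Next, substrate, coupling system and AmpLite Red are added. After 20 min RT, fluorescence (525/598 nm) is read.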
Tau fibril FP: inhibitors of human tau fibril formation; P10636; K18 P301L tau heparin fibrillization, Alexa594 FP, 6 h; Potency, µM (top dose mostly 57.7 µM), hits mostly inhibitors; actives 0.39% (n = 280,000); further: nearly all actives have a fitted effect of over 55% in size
Target sequence (P10636 561-689 P618L limits assumed): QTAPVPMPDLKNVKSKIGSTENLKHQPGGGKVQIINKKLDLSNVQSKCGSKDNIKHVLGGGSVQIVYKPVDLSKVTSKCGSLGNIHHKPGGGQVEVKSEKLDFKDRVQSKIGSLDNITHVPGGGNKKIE
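Human tau K18 […] P301L fragment, 15 uM unlabeled plus 0.24 uM Alexa 594-labeled tau (final), with compound and 20 uM heparin in 100 mM sodium acetate pH 7; 6 hr at 37 C, then Alexa 594 FP read.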
KDM4E inh: blocks human JMJD2E demethylase activity; JMJD2E catalytic domain, FDH-coupled NADH fluorescence (FDH is formaldehyde dehydrogenase); Potency, µM (titrated, usually from 57.1 µM), most hits filed as inhibitors; actives 1.6% (n = 230,000); active means well fitted inhibition curve with a large enough effect, not every such curve was filed as active; inconclusive means small, poorly fitted or top-dose-only effect, or another doubt; inactive means no such curve, though single readings can be large or run the other way; further: nearly all actives have a fitted effect of over 50% in size
Target sequence (B2RXH2 1-337 limits assumed): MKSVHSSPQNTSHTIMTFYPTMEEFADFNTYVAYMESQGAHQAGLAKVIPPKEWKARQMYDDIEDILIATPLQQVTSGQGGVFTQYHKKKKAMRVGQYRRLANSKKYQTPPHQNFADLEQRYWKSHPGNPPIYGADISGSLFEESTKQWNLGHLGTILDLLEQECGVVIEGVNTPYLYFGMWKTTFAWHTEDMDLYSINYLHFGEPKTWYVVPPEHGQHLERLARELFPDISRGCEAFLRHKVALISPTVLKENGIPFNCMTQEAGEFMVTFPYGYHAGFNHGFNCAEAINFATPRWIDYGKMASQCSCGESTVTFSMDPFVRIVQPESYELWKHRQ
Tau fibril ThT: blocks human tau fibril formation measured by thioflavin T. P10636. recombinant tau K18 P301L, heparin-induced fibrillization, ThT fluorescence. Potency, µM (titrated, usually from 57.4 µM), most hits filed as inhibitors. actives 2.1% (n = 270,000); further: nearly all actives have a fitted effect of over 55% in size
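In this qHTS, human K18 P301L tau is incubated with compound and heparin for 6 hr at 37 C, and Thioflavin T fluorescence then reports fibril load.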
Tau TEM fibril: Blocks tau fibril formation, electron microscopy | shares compounds with Tau fibril ThT | recombinant tau K18 P301L fibrillization, TEM grading; hits give high values | fibril grade (0 = clumped fibrils, 4 = only tiny pieces) (no concentration beside the values) | actives 70% (n = 45);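 active means compounds whose electron micrographs showed tau fibrils broken into shorter filaments or fragments, graded high on fibril breakup; inconclusive means micrographs gave an unclear fibril picture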
tau sediment: tau fibrillization inhibition by sedimentation | shares compounds with Tau fibril ThT | recombinant tau K18 P301L (four-repeat tau fragment), sedimentation SDS-PAGE densitometry | inhibition, % at 100 µM | actives 50% (n = 110); in the data active means inhibition above about 40%; inconclusive means no clear call, values can overlap the other calls; inactive means below about 18%
Each line names hits and unclear results; the compound was inactive in the other large screens (follow-up assays come after a bar, where shown); [ ] = dose if it differs, or a comment. Unless noted, the call rests on the fitted dose curve; in most records, active means well fitted curve in the direction sought with a large enough effect; inconclusive means small, poorly fitted or top-dose-only effect, or another doubt; inactive means no such curve, though single readings can be large; an effect the other way counts as inactive or inconclusive.

C[N+]1(Cc2ccccc2)CCC(C(=O)OCC2CCCC2)CC1 (stereo unspecified)	none (no result: Coupling enz, KDM4E inh)
COc1ccc2[nH]c(=O)c(CNc3ccccc3OC)cc2c1	Tau fluor counter inconclusive, Coupling enz -34, Tau fibril FP 10µM, KDM4E inh inconclusive, Tau fibril ThT 7.9µM | Tau TEM fibril inconclusive | tau sediment 61
O=C(Nc1ccc(C(=O)Nc2ccc(C(=O)Nc3ccc(S(=O)(=O)O)c4cc(S(=O)(=O)O)cc(S(=O)(=O)O)c34)cc2)cc1)Nc1ccc(C(=O)Nc2ccc(C(=O)Nc3ccc(S(=O)(=O)O)c4cc(S(=O)(=O)O)cc(S(=O)(=O)O)c34)cc2)cc1	Tau fibril FP inconclusive, KDM4E inh inconclusive, Tau fibril ThT inconclusive
Cc1ccc(-c2ccc(/C=N/N=C3/NC(=O)C(CC(=O)O)S3)o2)c([N+](=O)[O-])c1 (stereo unspecified)	Tau fibril FP inconclusive, Tau fibril ThT 10µM | Tau TEM fibril inconclusive | tau sediment inconclusive
Cc1ccc(-n2nc(CO)c(C(=O)NCCC(C)C)n2)cc1C	none (no result: Coupling enz, KDM4E inh)
COC(=O)C1=C[C@@H](C(=O)OC)[C@@H]2C3=C(C(=O)C2(C)C)[C@H](c2ccccc2)[C@@H]2C(=O)N(c4ccccc4)C(=O)[C@@H]2[C@@H]3C1	none (no result: Tau fluor counter, Tau fibril FP, KDM4E inh, Tau fibril ThT)
COc1ccc2oc(-c3ccc(NC(=O)c4ccc(N5CCOCC5)c([N+](=O)[O-])c4)cc3)nc2c1	Tau fibril ThT 2.8µM | Tau TEM fibril inactive | tau sediment inactive
COc1ccc(-n2ncc(C(=O)Nc3ccc4c(c3)OCO4)c2C2CCN(C(=O)OC(C)(C)C)CC2)cc1	Tau fluor counter inconclusive, Tau fibril ThT inconclusive (no result: Coupling enz, KDM4E inh)
Cn1ncc(Cl)c1C(=O)Nc1cccc(Cl)c1	Tau fibril FP inconclusive, Tau fibril ThT 13µM | Tau TEM fibril 3 | tau sediment 93
Cc1ccc(N(C)S(=O)(=O)c2nnc(NC(=O)C3CCCCC3)s2)cc1	Tau fibril FP inconclusive (no result: Coupling enz, KDM4E inh) | tau sediment inactive
CCOC(=O)c1cnc2ccc(C(=O)OC)cc2c1Nc1cccc(C(=O)O)c1	none
NCCc1ccc(O)c(O)c1	Tau fibril FP inconclusive, KDM4E inh 13µM, Tau fibril ThT inconclusive | tau sediment inactive
O=C(Nc1nc2ccc(S(=O)(=O)N3CCCC3)cc2s1)c1ccc(F)cc1	none (no result: Coupling enz, KDM4E inh) | tau sediment inactive
O=C(NNC(=O)c1ccc(NC(=O)c2ccccc2)cc1)c1ccc(F)cc1	none (no result: Tau fluor counter, Tau fibril FP, KDM4E inh, Tau fibril ThT)
CCN(C(=O)CSc1nc(-c2ccccc2)no1)c1cccc(C)c1	Tau fibril ThT inconclusive (no result: Coupling enz, KDM4E inh)
COc1ccc(NC(=O)Cn2cc(S(=O)(=O)N3CCN(c4ccccc4F)CC3)c3ccccc3c2=O)cc1Cl	Tau fibril FP 13µM (no result: Coupling enz, KDM4E inh) | tau sediment inactive
COc1ccc(NC2=C(c3ccc(OC)cc3)C(=O)c3ccccc32)cc1	Tau fluor counter inconclusive, Tau fibril FP inconclusive, Tau fibril ThT inconclusive
Cc1ccc(NC(=O)N2CCN(c3ccccn3)CC2)cc1	KDM4E inh inconclusive, Tau fibril ThT inconclusive | tau sediment inactive
CCCCN(C)CCCNC(=O)Cn1nc(CC)n2c(cc3sc(C)cc32)c1=O	none (no result: Coupling enz, KDM4E inh)
COc1ccc2c(c1)c(CC(=O)Nc1ccc(C(C)=O)cc1)c(C)n2C(=O)c1ccc(Cl)cc1	Tau fluor counter inconclusive, Tau fibril FP inconclusive, Tau fibril ThT inconclusive | tau sediment inactive
CC(C)CCNC(=O)c1ccc2c(c1)N(Cc1ccccc1F)C(=O)c1ccccc1S2(=O)=O	Tau fibril FP inconclusive (no result: Coupling enz, KDM4E inh)
Cc1ccc(SCc2cc(=O)n(C)[nH]2)cc1	Tau fluor counter inconclusive, Tau fibril FP inconclusive, KDM4E inh inconclusive, Tau fibril ThT 2.2µM | tau sediment inactive
CC(C)(C)c1ccc(NC(=O)N2CCN(c3ccc([N+](=O)[O-])cn3)CC2)cc1	Tau fluor counter inconclusive, Tau fibril FP inconclusive, Tau fibril ThT inconclusive | tau sediment inactive
COc1cccc(N2CCN(C(=O)c3cc4c(=O)n(Cc5cccs5)ccc4nc3C)CC2)c1	none (no result: Coupling enz, KDM4E inh)
Cc1ccc(-n2nnc(-c3nsc(NC(=O)c4ccccc4C)n3)c2C)cc1Cl	Tau fibril ThT inconclusive (no result: Coupling enz, KDM4E inh)
O=S(=O)(c1ccc2nc(-c3ccco3)c(-c3ccco3)nc2c1)N1CCOCC1	Tau fluor counter 4µM[quencher], Coupling enz -45, Tau fibril FP 8.9µM, KDM4E inh inconclusive, Tau fibril ThT 4µM | Tau TEM fibril 2 | tau sediment 58
Nc1ccc(-c2ccc3ccccc3n2)cc1	Tau fluor counter inconclusive, KDM4E inh inconclusive, Tau fibril ThT inconclusive | tau sediment inactive
CC(O)CNc1nc2sc3c(c2c(=O)n1Cc1ccco1)CCCCC3 (stereo unspecified)	Tau fluor counter inconclusive, Tau fibril FP inconclusive, Tau fibril ThT inconclusive
CCOC(=O)c1c(Nc2ccc(Cl)cc2)sc(/C=C2\C=Nc3ccccc32)c1O	Tau fluor counter inconclusive, Tau fibril FP inconclusive, Tau fibril ThT inconclusive
O=C(O)CC1S/C(=N/N=C/c2ccc(-c3ccccc3[N+](=O)[O-])o2)NC1=O (stereo unspecified)	Tau fibril FP inconclusive, Tau fibril ThT 2.2µM | Tau TEM fibril 4 | tau sediment 58
Nc1ncc([N+](=O)[O-])c(Oc2ccccc2F)n1	Tau fibril ThT inconclusive
Cc1ccc(C(=O)Nc2nc(=O)n(C(=O)C3CC3)s2)cc1	Tau fibril FP inconclusive, Tau fibril ThT 8.9µM | Tau TEM fibril inconclusive | tau sediment 49
O=C(CCc1ccccc1)NC(NC(=S)Nc1ccc(Br)cc1)C(Cl)(Cl)Cl (stereo unspecified)	Tau fibril FP inconclusive
CC(/C=C1\SC(=S)N(NC(=O)c2cccc(O)c2)C1=O)=C\c1ccccc1	Tau fluor counter 14µM[quencher], Tau fibril FP 14µM, KDM4E inh inconclusive, Tau fibril ThT 7.1µM | Tau TEM fibril inactive | tau sediment inconclusive
O=C(CN1C(=O)COc2ccc(S(=O)(=O)N3CCOCC3)cc21)N1CCN(c2ccc(F)cc2)CC1	none (no result: Coupling enz, KDM4E inh)
CC(C)Cn1c(O)c(/C=C2\C=NN=C2c2ccccc2)sc1=S	Tau fibril FP 20µM | tau sediment inactive
CC(C)CC(=O)Nc1nc2nc(-c3ccccc3)cc(=O)n2[nH]1	none (no result: Coupling enz, KDM4E inh)
CCN(c1ccccc1)S(=O)(=O)c1nnc(NC(=O)C(C)(C)C)s1	Tau fibril FP inconclusive, Tau fibril ThT inconclusive (no result: KDM4E inh) | tau sediment inactive
COc1ccc(OC2C=CC(c3ccccc3)OC2CO)c(C(C)(C)C)c1 (stereo unspecified)	none (no result: KDM4E inh)
COc1ccc(Nc2nc(-c3sc(NC(C)=O)nc3C)cs2)cc1	Tau fluor counter inconclusive, Tau fibril ThT 13µM | Tau TEM fibril 3 | tau sediment 42
COc1ccc(SCC(c2ccccc2)N2CCN(CC(C)C)CCC2=O)cc1 (stereo unspecified)	none (no result: Tau fluor counter, Tau fibril FP, KDM4E inh, Tau fibril ThT)
O=C(O)CCC1CCCC1	none (no result: Tau fluor counter, Tau fibril FP, KDM4E inh, Tau fibril ThT)
CCCNC(=O)N1N=C(c2ccc(N)cc2)c2cc3c(cc2C1C)OCO3 (stereo unspecified)	none (no result: Tau fluor counter, Tau fibril FP, KDM4E inh, Tau fibril ThT)
O=C(Nc1ccccc1)Nc1ccccc1	none | tau sediment inactive
